Results as given in PubChem BioAssay (EPA / NIEHS).
Some compounds were tested as several samples or in several runs, with calls that do not always agree. Calls of active or inactive are those of the source. How the source made its calls: active means hit-call score of the fitted dose curve at least 0.9, where 1 is the maximum; inactive means score below 0.9.

How the values were obtained:
[1] = BSK_KF3CT_SRB: Viability Assessment in the BioMAP Diversity Plus: KF3CT Assay (AID 2283069); conditions: primary human keratinocytes with fibroblasts;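 further: total protein by sulforhodamine B staining as a cytotoxicity measure; read 24 h after compound addition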
In short: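 SRB read-out at 560 nm (0.1% stain, TCA-fixed cells) gauges overt cytotoxicity in a human skin keratinocyte–fibroblast co-culture 24 h post-dosing. Signal change was fitted bidirectionally relative to DMSO control.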

[2] = read-out: Interleukin-1 alpha (IL1a), IL1A (gene 3552); test: BSK_KF3CT_IL1a: BioMAP Diversity Plus: KF3CT Assay for Interleukin-1 alpha (IL1a) Biomarker Activity (AID 2283070); conditions: primary human keratinocytes with fibroblasts; actives raise or lower the signal
In short: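 Primary skin co-culture (keratinocytes, foreskin fibroblasts), 24 h exposure; ELISA for IL-1a; bidirectional curve fit vs DMSO.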

[3] = read-out: TIMP metallopeptidase inhibitor 2 (TIMP2), TIMP2 (gene 7077); test: BSK_KF3CT_TIMP2: BioMAP Diversity Plus: KF3CT Assay for TIMP metallopeptidase inhibitor 2 (TIMP2) Biomarker Activity (AID 2283071); conditions: primary human keratinocytes with fibroblasts; actives raise or lower the signal
In short: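 Chemicals were dosed onto human skin primary co-cultures of keratinocytes and foreskin fibroblasts, and TIMP-2 was measured by ELISA after 24 hours. Activity in either direction was fitted relative to DMSO.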

[4] = read-out: Transforming growth factor beta 1 (TGFb1), TGFB1 (gene 7040); test: BSK_KF3CT_TGFb1: BioMAP Diversity Plus: KF3CT Assay for Transforming growth factor beta 1 (TGFb1) Biomarker Activity (AID 2283072); conditions: primary human keratinocytes with fibroblasts; actives raise or lower the signal
In short: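 KF3CT co-culture (keratinocytes + fibroblasts), 24 h exposure → TGF-b1 ELISA → bidirectional fit, DMSO = baseline. Parallel SRB total-protein staining (0.1% SRB, 10% TCA fixation, 560 nm) for cytotoxicity.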

[5] = read-out: C-C motif chemokine 2 (Homo sapiens) (UniProt P13500); test: BSK_KF3CT_MCP1: BioMAP Diversity Plus: KF3CT Assay for Monocyte Chemoattractant Protein 1 (MCP1/CCL2) Biomarker Activity (AID 2283073); conditions: primary human keratinocytes with fibroblasts; actives raise or lower the signal
In short: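 Human keratinocyte plus foreskin fibroblast primary co-culture exposed to chemical for 24 h. MCP-1 levels measured by ELISA. Bidirectional curve fitting relative to DMSO negative control as baseline.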

[6] = read-out: Matrix Metallopeptidase 9 (MMP9), MMP9 (gene 4318); test: BSK_KF3CT_MMP9: BioMAP Diversity Plus: KF3CT Assay for Matrix Metallopeptidase 9 (MMP9) Biomarker Activity (AID 2283074); conditions: primary human keratinocytes with fibroblasts; actives raise or lower the signal;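 on AC50: MMP9 protein level quantified by ELISA in the co-culture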
In short: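 ELISA read-out of MMP-9 at 24 h post-dosing in a co-culture of human skin keratinocytes and foreskin fibroblasts. Gain or loss of signal was fitted in both directions against DMSO.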

[7] = read-out: urokinase plasminogen activator (uPA), PLAU (gene 5328); test: BSK_KF3CT_uPA: BioMAP Diversity Plus: KF3CT Assay for urokinase plasminogen activator (uPA) Biomarker Activity (AID 2283075); conditions: primary human keratinocytes with fibroblasts; actives raise or lower the signal
In short: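 Skin co-culture (keratinocytes + foreskin fibroblasts), human primary; 24 h post-dose; uPA by ELISA; gain/loss fit vs DMSO baseline.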

CD40, CD40 (gene 958) [8] = test: BSK_LPS_CD40: BioMAP Diversity Plus: LPS Assay for CD40 Biomarker Activity (AID 2283076); conditions: primary human HUVEC with PBMC; actives raise or lower the signal
In short: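 Primary human umbilical vein endothelial cells co-cultured with peripheral blood mononuclear cells, LPS-stimulated, were dosed with chemical and read 24 h later. CD40 levels were measured by ELISA and fitted bidirectionally against DMSO as negative control and baseline.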

[9] = read-out: E-selectin (Homo sapiens) (UniProt P16581); test: BSK_LPS_Eselectin: BioMAP Diversity Plus: LPS Assay for Eselectin Biomarker Activity (AID 2283077); conditions: primary human HUVEC with PBMC; actives raise or lower the signal
In short: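 Human umbilical vein endothelial cells co-cultured with peripheral blood mononuclear cells under LPS stimulation; E-selectin measured by ELISA 24 h after chemical dosing. Activity fitted bidirectionally against DMSO as negative control and baseline.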

[10] = read-out: Interleukin-8 (IL8), CXCL8 (gene 3576); test: BSK_LPS_IL8: BioMAP Diversity Plus: LPS Assay for Interleukin-8 (IL8) Biomarker Activity (AID 2283078); conditions: primary human HUVEC with PBMC; actives raise or lower the signal
In short: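 Human umbilical vein endothelial cells co-cultured with PBMC were stimulated with LPS; IL-8 levels were measured by ELISA 24 h after chemical dosing. Activity was fitted bidirectionally against DMSO as negative control and baseline.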

[11] = BSK_LPS_SRB: Viability Assessment in the BioMAP Diversity Plus: LPS Assay (AID 2283079); conditions: primary human HUVEC with PBMC;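 further: total protein by sulforhodamine B absorbance as a cytotoxicity measure; measured one day after compound addition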
In short: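 Human umbilical vein endothelial cells co-cultured with PBMC (LPS system) were dosed for 24 h. Total protein was stained with 0.1% sulforhodamine B after 10% TCA fixation, read at 560 nm, and fitted bidirectionally against DMSO baseline.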

[12] = read-out: Interleukin-1 alpha (IL1a), IL1A (gene 3552); test: BSK_LPS_IL1a: BioMAP Diversity Plus: LPS Assay for Interleukin-1 alpha (IL1a) Biomarker Activity (AID 2283080); conditions: primary human HUVEC with PBMC; actives raise or lower the signal
In short: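 Human umbilical vein endothelial cells co-cultured with peripheral blood mononuclear cells were LPS-stimulated and exposed to test chemicals for 24 h. IL-1 alpha was quantified by ELISA, with bidirectional curve fitting against DMSO as the negative control and baseline.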

[13] = read-out: Monocyte Chemoattractant Protein-1 (MCP1), CCL2 (gene 6347); test: BSK_LPS_MCP1: BioMAP Diversity Plus: LPS Assay for Monocyte Chemoattractant Protein-1 (MCP1) Biomarker Activity (AID 2283081); conditions: primary human HUVEC with PBMC; actives raise or lower the signal;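 on AC50: secreted MCP-1 protein quantified by ELISA in culture supernatant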
In short: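 HUVEC plus PBMC co-culture (human primary cells, LPS system) exposed to test chemical for 24 h; MCP-1 measured by ELISA. Bidirectional curve fitting against DMSO baseline; parallel SRB total-protein staining flags overt cytotoxicity.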

[14] = BSK_LPS_PGE2: BioMAP Diversity Plus: LPS Assay for Prostaglandin E2 (PGE2) Biomarker Activity (AID 2283082); conditions: primary human HUVEC with PBMC; actives raise or lower the signal;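 on AC50: secreted prostaglandin E2 measured by ELISA in LPS-stimulated co-culture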
In short: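 Compounds were added to the LPS co-culture of endothelium and PBMC, and PGE2 was measured by ELISA after 24 h. Responses in either direction were fitted with DMSO as baseline.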

[15] = read-out: Macrophage colony-stimulating factor (MCSF), CSF1 (gene 1435); test: BSK_LPS_MCSF: BioMAP Diversity Plus: LPS Assay for Macrophage colony-stimulating factor (MCSF) Biomarker Activity (AID 2283083); conditions: primary human HUVEC with PBMC; actives raise or lower the signal
In short: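 Human umbilical vein endothelial cells co-cultured with peripheral blood mononuclear cells were exposed to compound for 24 h. M-CSF levels were measured by ELISA, and bidirectional curve fitting used DMSO as the negative control and baseline.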

[16] = read-out: Tissue Factor, F3 (gene 2152); test: BSK_LPS_TissueFactor: BioMAP Diversity Plus: LPS Assay for Tissue Factor Biomarker Activity (AID 2283084); conditions: primary human HUVEC with PBMC; actives raise or lower the signal
In short: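 Human umbilical vein endothelial cells co-cultured with peripheral blood mononuclear cells were dosed and stimulated with LPS. Cell-surface CD142 was quantified by ELISA at 24 h. Activity was fitted bidirectionally against DMSO baseline.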

[17] = read-out: Tumor necrosis factor (Homo sapiens) (UniProt P01375); test: BSK_LPS_TNFa: BioMAP Diversity Plus: LPS Assay for Tumour Necrosis Factor alpha (TNFa) Biomarker Activity (AID 2283085); conditions: primary human HUVEC with PBMC; actives raise or lower the signal;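 on AC50: TNFa protein level quantified by ELISA in the co-culture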
In short: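 Cells (umbilical vein endothelium plus peripheral blood mononuclear cells) were dosed with chemical, incubated 24 h, then TNFa was quantified by ELISA; values derive from bidirectional fitting with DMSO as baseline.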

[18] = read-out: Vascular cell adhesion molecule 1 (VCAM1), VCAM1 (gene 7412); test: BSK_LPS_VCAM1: BioMAP Diversity Plus: LPS Assay for Vascular cell adhesion molecule 1 (VCAM1) Biomarker Activity (AID 2283086); conditions: primary human HUVEC with PBMC; actives raise or lower the signal
In short: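 Cells are dosed in an LPS-stimulated endothelial/mononuclear co-culture and, after 24 h, VCAM-1 is quantified by ELISA. Activity in either direction is fitted relative to the DMSO negative control.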

CD38, CD38 (gene 952) = test: BSK_SAg_CD38: BioMAP Diversity Plus: SAg Assay for CD38 Biomarker Activity (AID 2283087); conditions: primary human HUVEC with PBMC; actives raise or lower the signal
In short: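 CD38 quantified by ELISA (fluorescence) in a superantigen-activated endothelial cell–PBMC co-culture at 24 h post-dose. Activity fitted in both directions relative to DMSO; parallel SRB and Alamar Blue cytotoxicity read-outs.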

CD40, CD40 (gene 958) [19] = test: BSK_SAg_CD40: BioMAP Diversity Plus: SAg Assay for CD40 Biomarker Activity (AID 2283088); conditions: primary human HUVEC with PBMC; actives raise or lower the signal
In short: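 Human umbilical vein endothelial cells co-cultured with PBMC; CD40 levels measured by ELISA with fluorescence read-out 24 h after chemical dosing. Gain or loss of signal fitted bidirectionally against DMSO baseline.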

Measured: AC50

Sequence of Tumor necrosis factor (Homo sapiens) (P01375 whole entry, looked up): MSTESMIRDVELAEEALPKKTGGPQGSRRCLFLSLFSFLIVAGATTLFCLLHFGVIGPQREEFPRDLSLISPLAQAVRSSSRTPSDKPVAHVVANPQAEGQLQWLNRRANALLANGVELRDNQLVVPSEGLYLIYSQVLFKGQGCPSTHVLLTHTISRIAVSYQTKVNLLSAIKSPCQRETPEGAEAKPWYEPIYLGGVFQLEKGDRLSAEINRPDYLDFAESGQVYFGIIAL
Sequence of E-selectin (Homo sapiens) (P16581 whole entry, looked up): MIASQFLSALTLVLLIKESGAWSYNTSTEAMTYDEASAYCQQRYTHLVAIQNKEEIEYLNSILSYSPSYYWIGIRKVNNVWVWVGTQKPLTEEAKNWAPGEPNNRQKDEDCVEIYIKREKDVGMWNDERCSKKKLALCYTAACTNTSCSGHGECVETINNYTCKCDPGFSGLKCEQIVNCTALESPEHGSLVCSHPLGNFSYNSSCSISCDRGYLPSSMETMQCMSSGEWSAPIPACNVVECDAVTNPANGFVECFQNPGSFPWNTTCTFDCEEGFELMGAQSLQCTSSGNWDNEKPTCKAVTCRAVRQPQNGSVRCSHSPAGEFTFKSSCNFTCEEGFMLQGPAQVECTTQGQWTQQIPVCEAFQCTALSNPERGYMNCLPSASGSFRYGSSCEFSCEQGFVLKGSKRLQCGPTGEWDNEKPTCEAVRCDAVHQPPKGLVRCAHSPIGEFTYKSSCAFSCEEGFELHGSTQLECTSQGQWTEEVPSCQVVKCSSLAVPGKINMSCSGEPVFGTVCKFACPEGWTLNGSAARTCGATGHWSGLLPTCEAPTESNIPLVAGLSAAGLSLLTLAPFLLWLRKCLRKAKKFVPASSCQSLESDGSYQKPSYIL

O=C1C2(Cl)C3(Cl)C4(Cl)C(Cl)(Cl)C5(Cl)C3(Cl)C1(Cl)C5(Cl)C24Cl (stereo not given)
active: [1] 8.1 µM | [2] 22.9 µM | [3] 24.2 µM | [4] 6.14 µM | [5] 35.1 µM | [6] 8.52 µM | [7] 11.1 µM | CD40, CD40 (gene 958) [8] 7.66 µM | [9] 11.1 µM | [10] 14.5 µM | [11] 6.4 µM | [12] 7.55 µM | [13] 10.7 µM | [14] 9.92 µM | [15] 10.6 µM | [16] 12 µM | [17] 11.6 µM | [18] 9.63 µM | CD38, CD38 (gene 952) 7.7 µM

COP(=S)(OC)Oc1c(Cl)cc(C)cc1Cl
active: [6] 20 µM | [11] 27.7 µM | [12] 0.108 µM | [18] 13.8 µM
not listed: CD40, CD40 (gene 958) [19]
inactive: all other assays above

O=c1[nH]c(=O)[nH]c(=O)[nH]1
inactive: all assays above

COc1cc(-c2ccc(N)c(OC)c2)ccc1N
active: [15] 19.2 µM | [16] 19.2 µM | [18] 23.9 µM
inactive: [1] | [2] | [3] | [4] | [5] | [6] | [7] | CD40, CD40 (gene 958) [8] | [9] | [10] | [11] | [12] | [13] | [15] | [16] | [17] | [18] | CD38, CD38 (gene 952) | CD40, CD40 (gene 958) [19]
